“And” between values parts separate entries of the source, which are not always exact repeats. Equal entries are not always repeated. Inconclusive results are not listed. A call without a number means that no potency is given here. Some structures have more than one record in an assay (separate samples or runs), and their calls can disagree. The source made the active and inactive calls. Unless noted, the call rests on the fitted dose curve; in most records, active means well fitted curve in the direction sought with a large enough effect in the repeat runs; inconclusive means weak or mixed curves; inactive means no such curve, though single readings can be large; an effect the other way counts as inactive or inconclusive.
Legend:
[1] = qHTS assay to identify small molecule agonists of the vitamin D receptor (VDR) signaling pathway - cell viability counter screen (AID 743224); further: nearly all actives have a fitted effect of over 50% in size; further: potency means the concentration at half of the fitted maximal effect
Outline: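 Plated VDR-bla cells (4 h, 37C) received compound, incubated 16 h, then LiveBLAzer substrate 2 h RT; CellTiter-Glo added afterwards, luminescence read at 30 min.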

[2] = qHTS assay to identify small molecule antagonists of the vitamin D receptor (VDR) signaling pathway - cell viability counter screen (AID 743225); further: nearly all actives have a fitted effect of over 50% in size; further: potency means the concentration at half of the fitted maximal effect
Outline: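 Parallel cytotoxicity test: VDR-UAS-bla HEK 293T, 3 nM (final) 1-alpha,25-dihydroxyvitamin D3 with test compound, 16 h, 37C. Endpoint is CellTiter-Glo luminescence in the same wells.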

[3] = qHTS assay to identify small molecule agonists of the NFkB signaling pathway - cell viability counter screen (AID 1159515; calls by dose curve; further: nearly all actives have a fitted effect of over 55% in size; further: potency means the concentration at half of the fitted maximal effect)
Outline: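 Using the same wells as the NFkB reporter read, ME-180 NFkB-bla cells given compounds for 5 hr were assessed for viability via CellTiter-Glo, with luminescence taken after a 30 min room-temperature incubation.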

[4] = qHTS assay to identify small molecule agonists of the endoplasmic reticulum stress response signaling pathway - cell viability counter screen (AID 1159517; calls by dose curve; further: nearly all actives have a fitted effect of over 50% in size; further: potency means the concentration at half of the fitted maximal effect)
Outline: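 ESRE-bla HeLa cells, 1,500 per well, seeded overnight then treated with compounds for 5 hr at 37 C. After the beta-lactamase read, viability in the same wells is measured by CellTiter-Glo luminescence after 30 min at room temperature.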

[5] = qHTS assay to identify small molecule antagonists of the retinoid-related orphan receptor gamma (ROR-gamma) signaling pathway - cell viability counter screen (AID 1159520); further: nearly all actives have a fitted effect of over 50% in size; further: potency means the concentration at half of the fitted maximal effect
Outline: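 Tet-on ROR gamma CHO cells were given compounds for 2 hr, then doxycycline hyclate at 1 uM final, and incubated 16 hr at 37 C. Viability was measured as ATP content by CellTiter-Glo luminescence.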

[6] = target: Nuclear receptor ROR-gamma (Homo sapiens) (UniProt P51449); test: qHTS assay to identify small molecule antagonists of the retinoid-related orphan receptor gamma (ROR-gamma) signaling pathway (AID 1159521; further: nearly all actives have a fitted effect of over 50% in size; further: potency means the concentration at half of the fitted maximal effect)
Outline: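 Decreased RORE-driven luciferase luminescence indicates antagonism. Tet-on RORγ CHO cells received compound, then 1 uM final doxycycline 2 h later; signal read after 16 h incubation.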

[7] = qHTS assay to identify small molecule agonists of the AP-1 signaling pathway (AID 1159526; calls by dose curve)
[8] = target: Retinoic acid receptor RXR-alpha (Homo sapiens) (UniProt P19793); test: qHTS assay to identify small molecule agonists of the RXR signaling pathway (AID 1159527; calls by dose curve; further: nearly all actives have a fitted effect of over 35% in size; further: potency means the concentration at half of the fitted maximal effect)
Sequence of Retinoic acid receptor RXR-alpha (Homo sapiens) (P19793 whole entry, looked up): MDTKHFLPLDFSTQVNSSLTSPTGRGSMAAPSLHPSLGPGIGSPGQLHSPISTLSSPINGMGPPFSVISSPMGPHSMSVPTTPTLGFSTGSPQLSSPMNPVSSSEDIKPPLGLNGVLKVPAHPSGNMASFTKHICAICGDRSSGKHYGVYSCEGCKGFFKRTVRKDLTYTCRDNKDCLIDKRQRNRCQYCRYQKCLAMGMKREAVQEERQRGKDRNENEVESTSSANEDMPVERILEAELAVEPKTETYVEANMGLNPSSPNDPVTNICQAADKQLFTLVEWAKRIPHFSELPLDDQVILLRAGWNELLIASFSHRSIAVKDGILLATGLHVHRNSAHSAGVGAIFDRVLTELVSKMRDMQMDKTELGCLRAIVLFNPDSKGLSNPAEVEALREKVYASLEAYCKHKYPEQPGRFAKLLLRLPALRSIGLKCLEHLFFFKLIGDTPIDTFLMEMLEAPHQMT
Outline: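 16 hr incubation of compound-treated RXR-alpha-UAS-bla HEK 293T cells (2% charcoal-stripped FBS, 37 C) preceded a 2 hr room-temperature LiveBLAzer FRET substrate step and blue/green fluorescence measurement.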

[9] = qHTS assay to identify small molecule agonists of the AP-1 signaling pathway - cell viability counter screen (AID 1159525; calls by dose curve; further: nearly all actives have a fitted effect of over 55% in size; further: potency means the concentration at half of the fitted maximal effect)
Outline: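 AP-1-bla ME-180 cells in Opti-MEM with 0.5% dialyzed FBS, compound exposure 5 h at 37 C in 15-point titration. Viability read in the same wells as ATP content by CellTiter-Glo luminescence, normalised to tetra-n-octylammonium bromide and DMSO controls.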

Row | Structure (SMILES) | Potency [1] | Potency [2] | Potency [3] | Potency [4] | Potency [5] | Potency [6] | Potency [7] | Potency [8] | Potency [9]
1 | COC(=O)/C=C(\C)OP(=O)(OC)OC | inactive | inactive | inactive | inactive | inactive | inactive | inactive | inactive | 
2 | CC(C)=CC1C(C(=O)OC(C#N)c2cccc(Oc3ccccc3)c2)C1(C)C (stereo not given) | inactive |  | inactive | inactive | inactive | inactive | inactive |  | 
3 | O=[N+]([O-])C(Br)Br | inactive | inactive | inactive |  | 21.7 µM (active) | inactive | inactive | inactive | inactive
4 | C=C(C)C(=O)[O][Sn]([CH2]CCC)([CH2]CCC)[CH2]CCC | 0.49 µM (active) | 1.95 µM (active) | 0.436 µM (active) |  | 1.37 µM (active) | 306 nM (active) |  |  | 
5 | CCN1CCC2(CC1)COc1cc3c(cc12)N(C(=O)c1ccc(-c2ccc(-c4nnc(C)o4)cc2C)cc1)CC3 | 35.9 µM (active) | 20.2 µM (active) |  | 50.7 µM (active) | 28.3 µM (active) | 2000 nM (active) |  |  | 45.2 µM (active)
6 | Cc1ccc2cc3c(ccc4ccccc43)c3c2c1CC3 | inactive |  | inactive | inactive | inactive | inactive | inactive | inactive | 
7 | C=CC(=O)[O][Sn]([CH2]CCC)([CH2]CCC)[CH2]CCC | 1.38 µM (active) | 3.09 µM (active) | 0.977 µM (active) |  |  | 611 nM (active) |  |  | 2.45 µM (active)
8 | O=S1OCC2C(CO1)C1(Cl)C(Cl)=C(Cl)C2(Cl)C1(Cl)Cl (stereo not given) | 38.9 µM (active) | inactive | 55 µM (active) | 55 µM (active) | 54.5 µM (active) | 43.3 µM (active) and 61.1 µM (active) |  |  | 38.9 µM (active) and 48.9 µM (active)
9 | Brc1ccc(Oc2ccc(Br)cc2Br)c(Br)c1 |  |  | inactive | inactive |  | inactive | inactive | inactive | inactive
10 | CCCCCCCCCCCCCCn1cc[n+](C)c1 | 8.72 µM (active) and 24.3 µM (active) and inactive |  | inactive | 6.18 µM (active) and 19.3 µM (active) and inactive | 27.4 µM (active) and 34 µM (active) and inactive |  |  | inactive | 49.1 µM (active) and 48.5 µM (active) and inactive
11 | Fc1ccc(C(OCCN2CCN(CCCc3ccccc3)CC2)c2ccc(F)cc2)cc1 | 29.8 µM (active) | 21.3 µM (active) | 23.9 µM (active) | 26.8 µM (active) | 29.8 µM (active) | 13300 nM (active) |  |  | 
12 | CC(=O)[O][Pb]([c]1ccccc1)([c]1ccccc1)[c]1ccccc1 | 1.55 µM (active) |  | 0.871 µM (active) | 24.5 µM (active) | 0.77 µM (active) | 193 nM (active) |  |  | 
13 | CC(O)C(=O)[O][Hg][c]1ccccc1 (stereo not given) |  | 1.74 µM (active) | 0.871 µM (active) | 1.1 µM (active) | 1.37 µM (active) | 486 nM (active) |  |  | 2.45 µM (active)
14 | O=[N+]([O-])c1cc(C(F)(F)F)c(Cl)c([N+](=O)[O-])c1Nc1ncc(C(F)(F)F)cc1Cl |  | 6.92 µM (active) | 11 µM (active) | 12.3 µM (active) |  | 1370 nM (active) |  |  | 11 µM (active)
15 | CCOP(=S)(OCC)Oc1cc(C)nc(N(CC)CC)n1 | inactive |  | inactive | inactive |  | inactive |  | inactive | inactive
16 | CN(C)C(=S)SSC(=S)N(C)C |  | 27.2 µM (active) and 24.5 µM (active) | 0.674 µM (active) | inactive | 33.9 µM (active) and 433 nM (active) and 422 nM (active) | 85.1 nM (active) and 344 nM (active) and 266 nM (active) |  |  | 
17 | CC(C)N(C(=O)CCl)c1ccccc1 |  | inactive | inactive | inactive |  |  | inactive |  | inactive
18 | O=C(N[C@H]1N=C(c2ccccc2F)c2cccc3c2N(CC3)C1=O)c1cc2ccccc2[nH]1 | inactive | inactive | inactive |  |  | inactive |  | inactive | 
19 | CCC[CH2][Sn]([CH2]CCC)([CH2]CCC)[CH2]CCC | 38.9 µM (active) | 49 µM (active) | 30.9 µM (active) |  | 10.9 µM (active) | 6110 nM (active) |  | 0.0871 µM (active) | 21.9 µM (active)
20 | CCC(C)Nc1c([N+](=O)[O-])cc(C(C)(C)C)cc1[N+](=O)[O-] (stereo not given) |  |  | inactive |  | inactive | inactive | inactive |  | inactive
21 | CC(C)C(Nc1ccc(C(F)(F)F)cc1Cl)C(=O)OC(C#N)c1cccc(Oc2ccccc2)c1 (stereo not given) |  | inactive | inactive | inactive | inactive | inactive |  | inactive | 

Source: PubChem BioAssay (Tox21)
